# According to PubChem BioAssay:
# Where “and” joins values, the source holds several entries; their conditions need not be identical. Equal values may be shown once. Inconclusive results are not listed. Calls of active or inactive are those of the source. Unless noted, how the calls were made is not given here.
# Experiments:
# [1] = circadian clock period modulators, cell-based, LOPAC library, luminescence reporter (AID 2774); conditions: circadian reporter cells, at 7 µM, actives lie on both sides;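 further: values are relative to mean of DMSO wells on each plate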
# [2] = system: Hepatitis C virus NS3 helicase; experiment: HCV NS3 helicase inhibitors, primary screen, biochemical, fluorescence polarization, LOPAC1280 library (AID 687035; in the data active means inhibition above about 37%); conditions: Purified HCV NS3 helicase, Cy5-dT15 ssDNA binding fluorescence polarization; stronger effect = higher value; concentration not given here
# [3] = Cy5 fluorescence quenching or enhancement artefacts, artefact control for HCV NS3 helicase inhibitor project, biochemical, LOPAC1280 (AID 687037); conditions: Cy5-DNA-NS3h complex fluorescence interference counterscreen
# [4] = system: Aerobactin synthetase IucA (Klebsiella pneumoniae, hypervirulent); experiment: IucA enzyme inhibition, biochemical, LOPAC library, absorbance readout (AID 1346212); conditions: IucA enzyme assay, absorbance (OD) readout; stronger effect = lower value;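 tested at 8 µM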;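 further: 100% = no compound wells and 0% = no enzyme wells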
# [5] = sensitizers of A549 cells to miR-34 induction, primary screen, imaging, A549 dox-inducible miR-34, nuclei and caspase counts (AID 1347080;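 active means compounds whose cell count with miR-34 switched on is under 0.7 times the count with it off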); conditions: A549 miR-34 inducible, Hoechst nuclei count, 48 h
# [6] = phospholipid biosynthesis inhibitors in animal cells, primary screen, cell-based, LOPAC library, screen 4 (AID 1347384); conditions: phospholipid biosynthesis inhibition screen, at 10 µM
# [7] = viability rescue of complex I mutant cybrids, primary screen, cell-based, galactose medium, ATP luminescence (AID 1645843;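 active means z-score of at least 1.8 in each of two replicates, scored against plate mean and spread of sample wells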;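 further: positive z means more ATP and so rescue of galactose-driven cybrid death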); conditions: complex I mutant cybrid cells, 72 h, stronger effect = higher value
# [8] = hESC survival regulators, cell-based (AID 493140); conditions: human embryonic stem cell survival screen; stronger effect = higher value;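 further: cells exposed to compounds for four days before counting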
# [9] = liver-stage malaria parasite growth inhibition, primary screen, cell-based, HepG2, luciferase luminescence, HepG2 viability (AID 624349; in the data active means parasite load remaining mostly below about 12%, no sharp cut-off; inactive means mostly above about 10%;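 further: 100% = mean of DMSO negative control wells on the same plate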); conditions: P. berghei liver stage in HepG2, luciferase luminescence, concentration not given here; parasite load remaining: stronger effect = lower value; viability: measured here: HepG2 viability without parasites
# [10] = growth inhibition of DIPG glioma cells, dose response, cell-based, SU-DIPG-XIII, MIPE4.0, CellTiter-Glo, qHTS (AID 1347061; cut-off not given, nearly all actives have AC50 up to about 37 µM;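 further: cells exposed to compound for 48 hours before readout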); conditions: SU-DIPG-XIII viability, CellTiter-Glo ATP luminescence
# [11] = growth inhibition of DIPG glioma cells, dose response, cell-based, JHH-DIPG-1, MIPE4.0, CellTiter-Glo, qHTS (AID 1347062; cut-off not given, nearly all actives have AC50 up to about 27 µM;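 further: cells exposed to compound for two days before readout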); conditions: JHH-DIPG-1 viability, CellTiter-Glo ATP luminescence
# [12] = growth inhibition of DIPG glioma cells, dose response, cell-based, SU-DIPG-IV, MIPE4.0, CellTiter-Glo, qHTS (AID 1347063; cut-off not given, nearly all actives have AC50 up to about 30 µM;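 further: compound exposure lasted 48 hours before the viability readout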); conditions: SU-DIPG-IV viability, CellTiter-Glo ATP luminescence
# [13] = growth inhibition of DIPG glioma cells, dose response, cell-based, SU-DIPG-XIII, MIPE5.0, CellTiter-Glo, qHTS (AID 1347064; cut-off not given, nearly all actives have AC50 up to about 23 µM;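 further: cells exposed to compound for 48 hours before the viability read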); conditions: SU-DIPG-XIII viability, CellTiter-Glo ATP luminescence
# [14] = SU-DIPG-VI glioma cell viability, MIPE4.0 library, CellTiter-Glo luminescence, qHTS (AID 1347066; cut-off not given, nearly all actives have AC50 up to about 30 µM;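 further: cells exposed to compound for 48 hours before readout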); conditions: CellTiter-Glo ATP luminescence
# [15] = JHH-DIPG-1 glioma cell viability, MIPE5.0 library, CellTiter-Glo luminescence, qHTS (AID 1347067; cut-off not given, nearly all actives have AC50 up to about 26 µM;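 further: cells exposed to compound for 48 hours before readout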); conditions: JHH-DIPG-1 glioma viability, CellTiter-Glo ATP luminescence
# [16] = inhibitors of Cryptococcus chitosan production, flow cytometry, Cibacron Brilliant Red staining (AID 1347148); conditions: Cryptococcus neoformans chitosan, stronger effect = lower value; at 10 µM unless noted;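 further: compound exposure lasted three days at 37 degrees C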
# [17] = measured here: relative caspase fold change +Dox/-Dox
# [18] = measured here: total cells with miR-34 induction, stronger effect = lower value
# [19] = measured here: total cells without miR-34 induction
SMILES,period change [1],inhibition [2],fluorescence ratio (interference) [3],remaining activity [4],fold change ([5]; stronger effect = lower value),"fold change [5, 17]","cell count [5, 18]","cell count [5, 19]",outcome [6],z-score [7],survival [8],parasite load remaining [9],viability [9],AC50 [10],AC50 [11],AC50 [12],AC50 [13],AC50 [14],AC50 [15],fold fluorescence [16]
COc1ccc2c(c1O)-c1cccc3c1[C@@H](C2)N(C)CC3,-0.1 h (inactive),-4% (inactive),1 (inactive),102% (inactive),0.958 (inactive),1.07,7690,8030,inactive,-0.76 (inactive),–,–,–,–,–,–,–,–,–,–
CN1CC[C@@]2(C)c3cc(O)ccc3N(C)C12 (stereo not given in full),-0.055 h (inactive),1% (inactive),1 (inactive),92.9% (inactive),1.09 (inactive),1.19,8970,8270,inactive,-1.04 (inactive),4.58 (inactive),–,–,–,–,–,–,–,–,–
CC(=O)NBr,0.03 h (inactive),-1% (inactive),0.9 (inactive),100% (inactive),1.03 (inactive),2.31,10500,10100,inactive,0.61 (inactive),–,–,–,–,–,–,–,–,–,–
CCCN1CC[C@@H]2c3cc(O)ccc3CC[C@@H]21,-0.045 h (inactive),-4% (inactive),0.9 (inactive),105% (inactive),1.1 (inactive),0.654,11000,10000,inactive,0.605 (inactive),–,–,–,–,–,–,–,–,–,–
CC(=O)[C@H]1CCC2C3CC[C@H]4C[C@H](O)CC[C@]4(C)C3CC[C@@]21C (stereo not given in full),-0.055 h (inactive),0% (inactive),1 (inactive),95.7% (inactive),1.03 (inactive),0.981,10100,9760,inactive,-0.6 (inactive),–,–,–,–,–,–,–,–,–,–
O=C1C=CC(=O)C=C1,-0.065 h (inactive),0% (inactive),1 (inactive),109% (inactive),1.02 (inactive),1.65,9760,9540,inactive,0.205 (inactive),–,–,–,–,–,–,–,–,–,–
COc1ccc2c(c[n+](C)c3c4cc5c(cc4ccc23)OCO5)c1OC,0.045 h (inactive),-3% (inactive),0.9 (inactive),110% (inactive),1.19 (inactive) and 0.771 (inactive),0.571 and 1.14,525 and 1050,442 and 1360,inactive,-1.52 (inactive),–,41.8% (inactive),157%,26.4 µM (active),4.18 µM (active),5.26 µM (active),4.17 µM (active),8.33 µM (active),5.9 µM (active),7.04 [at 143.5 µM] (inactive)
N#C/C(=C\c1ccc(O)c(O)c1)C(N)=S,–,–,–,89.1% (inactive),0.909 (inactive),1.22,4790,5270,–,–,132 (inactive),–,–,–,–,–,–,–,–,5.68 [at 227 µM] (inactive)
Clc1cc(I)cc(Cl)c1NC1=NCCN1,0.11 h (inactive),-6% (inactive),0.9 (inactive),117% (inactive),1.15 (inactive),1.05,11200,9770,inactive,0.175 (inactive),–,–,–,–,–,–,–,–,–,–
N#CC(C#N)=Cc1ccc([N+](=O)[O-])c(O)c1,-0.02 h (inactive),–,–,80.4% (inactive),0.901 (inactive) and 1.08 (inactive),1.46 and 1.27,4360 and 6240,4840 and 5770,–,–,124 (inactive),–,–,–,–,–,–,–,–,5.5 [at 232.4 µM] (inactive)
NC(=O)CI,-0.03 h (inactive),-1% (inactive),1.1 (inactive),124% (inactive),1.11 (inactive),1.73,3640,3270,inactive,-1 (inactive),–,–,–,–,–,–,–,–,–,–
